# Compounds with a hit are over-represented: about 2.1% of the library has one in this group of screens.
# PrPC surface inh – inhibitors of human cell surface prion protein PrPC; P04156; TR-FRET read-out; inhibition, % at 13.8 µM; 0.43% of 370,000 active; AID 720596; in the data active = inhibition above about 24%; note: 0% = median of the test wells and 100% = reference compound wells
# PrP UTR inh – suppresses PrP 5' UTR mRNA reporter expression; 0.35% of 340,000 active; cell-based PrP 5' UTR mRNA reporter, plate reader; inhibition, % (no concentration beside the values); AID 488862; in the data active = inhibition above about 52%; note: 0 = median of the neutral control wells
# PfHsp40 yeast – rescue of PfHsp40-mediated yeast toxicity; 0.68% of 340,000 active; S. cerevisiae expressing PfHsp40, growth rescue, ATP luminescence; growth rescue, % at 12.5 µM; in the data active = growth rescue above about 28%, passing the limit was not always enough; inconclusive = no clear call, values can overlap the other calls;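 note: yeast W303a lacking pdr1 and pdr3 grown in galactose medium; growth measured after three days at 30 °C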
# RN4220 kill – S. aureus RN4220 growth inhibition; OD600, 16 h; inhibition, % (concentration not given with the values); 0.33% of 330,000 active; in the data active = inhibition above about 85%;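 note: plate controls were untreated cells for no effect and reference antibiotic for full effect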
# CCHF vOTU inh-1 – CCHFV vOTU protease inhibition. Pep-AMC fluorescence. inhibition, % at 11.5 µM. 0.55% of 370,000 active; note: 0% = vehicle wells with enzyme and 100% = no enzyme wells
# ugtP null kill – kills S. aureus RN4220 lacking UgtP. S. aureus RN4220 ugtP deletion, OD600 growth, 16 h. growth inhibition, % (concentration not given with the values). 0.54% of 330,000 active; in the data active = growth inhibition above about 68%;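 note: plate controls were untreated wells for no effect and antibiotic for full effect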
# CCHF vOTU inh-2 – CCHFV vOTU protease inhibition, confirmation; inhibition, % at 11.5 µM; AID 686976; Recombinant CCHFV vOTU, Pep-AMC fluorescence; shares compounds with CCHF vOTU inh-1; 17% of 1,900 active
# An asterisk follows results filed as active; ? = inconclusive; . = no result shown. Cut-off read from the data, not from the text of the source, unless noted: active = inhibition above about 30%; inactive = the rest.
SMILES,PrPC surface inh,PrP UTR inh,PfHsp40 yeast,RN4220 kill,CCHF vOTU inh-1,ugtP null kill,CCHF vOTU inh-2
Nc1cc2cccnc2cc1Cl,-8,-20,-1,0,39*,-7,8
C[C@@H]1CCCCO[C@@H](CN(C)C(=O)Nc2ccccc2)[C@@H](C)CN([C@H](C)CO)C(=O)c2cc(N(C)C)ccc2O1,9,.,.,.,31*,.,-19
Cc1cc(=O)n(-c2ccc(C(=O)O)cc2)[nH]1,-3,-11,2,8,54*,-3,-20
COc1ccc(NS(=O)(=O)c2cccc(C(=O)N3CCN(C/C=C/c4ccccc4)CC3)c2)cc1,10,.,.,.,30*,.,-11
CC(C)C[C@H]1CN([C@@H](Cc2ccc(O)cc2)CN2CCCC2CN2C(=S)NC[C@@H]2Cc2ccccc2)C(=S)N1CC1CCCCC1 (stereo partly drawn),15,.,.,.,30*,.,-9
CCOC(=O)CC1=C(C(=O)OCC)C2(C(=O)Nc3ccccc32)C(C#N)=C(N)O1 (stereo not drawn),-2,-2,1,53,27,44,.
Cc1cc(=O)[nH]c(N=C(N)Nc2ccc3c(c2)OCCO3)n1,.,.,.,4,.,-3,.
COc1cc(Cl)c(C)cc1NC(=O)CN1C(=O)C2CCCCC2C1=O (stereo not drawn),-5,-10,-1,7,32*,9,-14
Cc1nc2c([N+](=O)[O-])c(C)c(C)cc2[nH]1,-4,-4,.,11,-7,2,.
Cc1[nH][nH]c(=O)c1C(c1ccc(-c2cccc(C(=O)O)c2)o1)c1c(C)[nH][nH]c1=O,3,-19,-2,1,40*,2,-14
COc1ccc(N2CCN(C(=O)c3cc(-c4cc(OC)ccc4OC)nc4ccccc34)CC2)cc1,-2,17,1,-4,10,2,.
CC1CN(c2cc(-c3ccccc3)c3ccccc3n2)CC(C)O1 (stereo not drawn),-9,1,-1,2,5,12,.
CCc1nnc(N/N=C\c2ccc(OC(C)=O)c(OC)c2)n1N,-8,-3,-1,.,66*,.,-6
Cc1ccc(S(=O)(=O)Oc2ccccc2C=NNc2ccc(C(=O)O)cc2)cc1,.,.,.,20,.,27,.
CCCC(=O)NC(=S)Nc1c(C)cc(Br)cc1C,7,-50,0,-3,10,-5,.
CNc1cc(-n2nc(C)cc2-c2ccccc2)ncn1,-4,-115,-1,-1,-1,6,.
Cc1csc(=NC(=S)Nc2ccccc2)n1C,.,.,.,1,.,3,.
CC(=O)Nc1ccc(S(=O)(=O)NCC(=O)OCC(=O)N2CCc3ccccc32)cc1,5,-16,0,4,30*,5,-15
Cc1ccc(CNC(=O)c2ccc(S(=O)(=O)N3CCCC3)cc2)cc1,4,.,.,.,-4,.,.
O=[N+]([O-])c1ccc(S(=O)(=O)Nc2nc(-c3ccccc3)cs2)cc1,-5,-5,0,3,13,-5,.
Oc1ccc(-c2nccc(-c3ccc(Cl)cc3)n2)cc1,-4,-28,.,13,10,23,.
CCCCNC(=O)C(NC(=O)Cc1cc(C(F)(F)F)cc(C(F)(F)F)c1)C(=O)c1ccccc1 (stereo not drawn),-7,.,.,.,30*,.,1
O=C(Cc1ccccc1)NN=C/C=C/c1ccccc1[N+](=O)[O-],.,.,.,4,.,3,.
OCCN(Cc1ccccc1)CC(O)COc1ccc(-c2ccccc2)cc1 (stereo not drawn),0,-11,1,0,30*,5,-12
CCCn1c(O)c(N=NC(=O)CNC(=O)Cc2ccc(OC)cc2)c2ccccc21,-35,-18,0,3,32*,8,-4
SMILES,PrPC surface inh,PrP UTR inh,PfHsp40 yeast,RN4220 kill,CCHF vOTU inh-1,ugtP null kill,CCHF vOTU inh-2
COC(=O)[C@@]12C[C@@H](CC(=O)NCc3ccc(C)o3)C(=O)N(CCc3ccc(OC)c(OC)c3)C1=CCC(C)(C)C2,-2,.,.,.,36*,.,-4
COC(=O)N/N=C1/C/C(=N\NC(=O)OC)c2ccccc21,-15,-19,2,.,89*,.,72*
CCCCCC(=O)Nc1cccc(C2=NOC3(C2)CC(C(N)=O)N(C(=O)c2ccc(Cl)cc2)C3)c1 (stereo not drawn),.,.,.,6,.,12,.
COc1ccc(/C=N/NC(=O)c2nn(-c3ccccc3)c(=O)c3c(N)scc23)cc1,-33,-2,2,.,50*,.,91*
CC1=NN(c2ccc(C)c(C)c2)C(=O)C1C(c1cccc(O)c1)C1C(=O)N(c2ccc(C)c(C)c2)N=C1C (stereo not drawn),-3,-11,-2,12,42*,-2,11
O=C(N/N=C\c1ccc([N+](=O)[O-])o1)c1cncc(Br)c1,-12,-14,0,.,50*,.,8
Cc1sc(NC(=O)/C=C/C(=O)O)c(C(N)=O)c1-c1ccc(C(C)(C)C)cc1,10,-3,2,6,9,13,.
O=C(O)C1=CC(c2csc3ccccc23)CC(OCc2ccc(CO)cc2)O1 (stereo not drawn),.,.,.,3,.,0,.
CCOC(=O)N1CCN(c2c(N3CCN(C(=O)OCC)CC3)c(=O)c2=O)CC1,7,-6,1,2,6,-8,.
CCn1c2c(c(=N)c3c1CCC3)CCCC2,0,.,.,3,-8,9,.
CCN1CC2C3C(=O)N(Cc4ccccc4)C(=O)C3[C@](Cc3ccccc3)(C1=O)N2C(=O)c1ccc(C(C)(C)C)cc1 (stereo partly drawn),.,.,.,3,.,5,.
COc1ccc(-c2cc(C(=O)N3CCN(c4ncccn4)CC3)c3ccccc3n2)c(OC)c1,0,-12,?,1,1,-1,.
Nc1[nH][nH]c(=O)c1N=Nc1cccc(Cl)c1,-21,-8,-1,11,32*,-1,11
CC(C)CCCCCCCCc1cccc(O)c1C(=O)O,0,.,.,.,43*,.,25
O=S(=O)(Nc1nc(-c2ccccc2)cs1)c1cccc(C(F)(F)F)c1,1,-20,-1,-14,32*,57,12
CC1=C(C(=O)N(C)C)CC(CC(=O)NCc2cccc3ccccc23)C(=O)N1Cc1ccc(C(C)(C)C)cc1 (stereo not drawn),-3,.,.,.,9,.,.
N#CCCN(C(=O)COC(=O)CCc1c[nH]c2ccccc12)c1ccccc1,3,-10,1,2,36*,10,-10
Cc1nc2ccccn2c1C(=O)N/N=C/c1ccc([N+](=O)[O-])o1,-36,-43,-1,.,13,.,.
Cc1ccccc1S(=O)(=O)N1[C@@H](c2ccc(Br)cc2)C(C(=O)O)=CC[C@H]1c1ccc(Cl)cc1,14,0,9,11,45*,17,22
Cc1ccc(CN2C(=O)C[C@@H](NC(=O)OCC3c4ccccc4-c4ccccc43)C/C=C\C2c2ccc(C)cc2)cc1 (stereo partly drawn),-5,-4,0,1,32*,-6,-9
COc1ccc(/C=N/Nc2nncn2N)cc1Br,6,-33,0,.,91*,.,4
COCCCNC(=S)NN=Cc1ccc(OC)c(Br)c1,.,.,.,2,.,1,.
CCc1nn(CCCC(=O)NCc2ccccc2Br)c(=O)c2cc3occc3n12,7,-27,1,1,47*,-3,-4
COc1ccccc1C=C1SC(=S)NC1=O,-6,-13,0,.,-1,.,.

# Screening results as filed in PubChem BioAssay.
